From PubChem BioAssay

Assay: CREB reporter modulators without forskolin, primary screen, cell-based, PC12, CRE-LacZ reporter, unstimulated (AID 1145)
Conditions: no forskolin, luminescence, 4.5 h, higher = more signal, called active from +8 up or from −8 down

z-score, inactive:
CCCC[C@@H](O)C1=C(C)Cn2c(=O)n(-c3ccccc3)c(=O)n2[C@H]1CO 1.77
CCOC(=O)C[C@H]1[C@H](OC(=O)c2cc3ccccc3oc2=O)[C@@H](NC(=O)Cc2ccc(OC)cc2)c2cc(OCCCO)ccc2N1C(=O)Cc1ccc(OC)cc1 -0.0558
COC(=O)C1=CC(CCCO)=CC(c2ccc(CN3CCCC3)cc2)N(C)C=C1C(=O)OC (stereo not given) -0.464
CCOC(=O)C[C@H]1[C@H](OC(=O)c2ccc(-c3ccccc3)cc2)[C@@H](NC(=O)c2ccc(-c3ccccc3)cc2)c2cc(OCCCO)ccc2N1C(=O)c1ccccc1 -0.724
COc1ccc(C(=O)Nc2cccc(CN3C(=O)[C@]4(O[C@H](CC(=O)N(CCO)Cc5ccccc5)[C@@H]([Si](C)(C)c5ccc(OC)cc5)[C@@H]4C)c4ccccc43)c2)cc1 1.72
O=C(N1CCOCC1)[C@]1(CCS(=O)(=O)c2ccccc2)N=C(c2ccc(OCCCO)cc2)O[C@@H]1c1ccccc1 1.1
CC(C)c1ccc(NN2C(C(O)c3ccccc3)C=CC3C(=O)N(c4ccccc4)C(=O)C32)cc1 (stereo not given) 0.433
COc1ccc([Si](C)(C)[C@H]2[C@H](CC(=O)N3CCC[C@H]3CO)O[C@@]3(C(=O)N(C)c4c(Br)cc(C)cc43)[C@@H]2C)cc1 0.758
COCCCNC(=O)[C@]1(Cc2ccccc2N=[N+]=[N-])N=C(c2ccc(OCCCO)cc2)O[C@@H]1c1ccccc1 1.76
[N-]=[N+]=NCc1ccccc1[C@H]1OC(c2ccc(OCCCO)cc2)=N[C@@]1(Cc1ccccc1N=[N+]=[N-])C(N)=O 0.0451
